Source: the supplement of paper PMC9897528

What follows are compounds tested on Scedosporium aurantiacum CBS 136046 (assay: growth inhibition relative to DMSO control (OD600); higher = more antifungal activity, active = 80 or more; extreme values may be limits of the assay). Settings: 5 µM; 72 h; 37 °C.
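Also: conidia screened in RPMI 1640 medium under 5% CO2, growth read by spectrophotometer, medium with 0.5% DMSO serving as the untreated reference.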

Growth inhibition, inactive:
[N-]=[N+]=N[C@H]1C[C@H](n2ccc(=O)[nH]c2=O)O[C@@H]1CO 11.7%, N=C(N)NCCCCC(=O)Nc1cc(C(F)(F)F)cc(NC(=O)c2cc(C(=O)Nc3cc(C(F)(F)F)cc(NC(=O)CCCCNC(=N)N)c3O[C@@H]3CCNC3)ncn2)c1O[C@@H]1CCNC1 37.1%, O=C(N[C@H](Cc1cccc2ccccc12)C(=O)NCCc1c[nH]cn1)C1Cc2ccccc2C1 2.31%, O=C(O)CSc1cc(NS(=O)(=O)c2cccc3cccnc23)c2ccccc2c1O 20.8%, Cc1[nH]c2ccccc2c1CC(=O)N[C@@H](Cc1ccccc1)C(=O)N(C)c1ccccc1 10.7%, CCc1nc2ccc(Cl)cn2c1C(=O)NCc1ccc(N2CCC(c3ccc(OC(F)(F)F)cc3)CC2)cc1 21.8%, Nc1nnc(-c2ccc(Cl)cc2)s1 6.96%, CCC(C)NCC(O)Cn1c2ccc(Cl)cc2c2cc(Cl)ccc21 (stereo not given) 25%, O=C(/C(=C/c1ccc(Cl)cc1Cl)n1ccnc1)c1ccc(Cl)cc1 59.4%, Cn1c2ccccc2c(=O)c2c(O)cccc21 6.84%, COc1ccc2nc(-c3ccccc3)cc(O)c2c1 17.5%, Cc1ncc([N+](=O)[O-])n1CC(C)O (stereo not given) 22.7%, CN(C)[C@@H]1C(=O)C(C(N)=O)=C(O)[C@@]2(O)C(=O)C3=C(O)c4c(O)c(NC(=O)CN5CCCC5)cc(F)c4C[C@H]3C[C@@H]12 0%, O=C(O)/C=C/C=C/c1cccc(Oc2cc(Cl)cc(Cl)c2)c1 13.8%, CC(C)Cn1c(=O)n(C)c(=O)c2c(-c3cncn3C)n(Cc3cccc4ccccc34)nc21 29%, CC(C)(C)OC(=O)NCc1ccc(C(=O)N[C@H]2CCOC2=O)cc1 15.3%, O=C(NO)C1(CS(=O)(=O)c2ccc(Oc3ccc(Cl)cc3)cc2)CCOCC1 7.63%, O=C(NCc1ccc2c3c(cccc13)C(=O)N2)c1cccs1 17%, Cc1cc(C)n(O)c(=O)c1 0.961%, Nc1nc(=O)c(Br)c(-c2ccccc2)[nH]1 0.62%, CCNC(=O)Nc1cn2c(-c3ncc(CC)cn3)cc(-c3cccnc3)cc2n1 0%, O=C(Nc1ncc(Cc2cccc3ccccc23)s1)C1CCCCC1 4.7%, O=c1[nH]c(=O)n(Cc2cccc(Oc3ccccc3)c2)cc1Nc1ccccc1 12.7%, Nc1cc(N)c2nc(-c3ccccc3)c(Nc3ccc(F)cc3)nc2c1 0.18%, O=C(O)c1ccc(-c2ccc(O[C@H]3O[C@H](CO)[C@@H](O)[C@H](O)[C@@H]3O)cc2)cc1 10.9%
